Columns and labels:
Experiment in all cases: DAPPL (digital affinity profiling via proximity ligation, sequencing); 10 mM Tris-HCl pH 7.5, 50 mM NaCl, 1 mM DTT, 4% glycerol, room temperature, 30 min; GST-TFs on glutathione beads, 16-mer random dsDNA library, 0.1% formaldehyde crosslink after washing; high values mean tight binding
[1] = molecular target: T1, FLI1 (Homo sapiens, UniProt Q01543 1-452); conditions: protein: recombinant; tags: N-terminal GST; dsDNA, one strand shown
T1 sequence: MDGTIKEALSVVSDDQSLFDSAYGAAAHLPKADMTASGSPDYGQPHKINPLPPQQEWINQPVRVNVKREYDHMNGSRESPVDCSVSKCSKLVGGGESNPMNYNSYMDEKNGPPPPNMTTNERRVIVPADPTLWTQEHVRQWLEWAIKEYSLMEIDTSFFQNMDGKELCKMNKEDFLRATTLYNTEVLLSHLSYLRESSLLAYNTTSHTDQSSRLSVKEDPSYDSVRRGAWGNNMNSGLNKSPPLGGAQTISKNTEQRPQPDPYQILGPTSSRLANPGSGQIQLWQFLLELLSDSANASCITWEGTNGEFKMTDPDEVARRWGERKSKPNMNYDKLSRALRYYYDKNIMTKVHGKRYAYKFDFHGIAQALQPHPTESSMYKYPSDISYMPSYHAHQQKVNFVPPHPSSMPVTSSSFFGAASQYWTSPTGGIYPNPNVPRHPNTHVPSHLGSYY
Method in brief: (§1)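 Sequencing on an Illumina NextSeq500 followed washing, crosslinking with 0.1% formaldehyde, proximity ligation (BsaI/T4 ligase, 1 h, 37 °C) and PCR amplification of pools that had been incubated for 30 min at room temperature with 200 nmole of a random double-stranded 16-mer DNA library in Tris/NaCl/DTT/glycerol buffer. Each pool held DNA-barcoded human transcription factors, expressed in yeast as GST fusions and captured on glutathione beads, plus a tag-only sample. Binding signal is a hexamer's read frequency for a factor divided by its frequency in the tag-only sample.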

[2] = molecular target: T2, ELK1 (Homo sapiens, UniProt P19419 1-428); conditions: protein: recombinant; tags: N-terminal GST; dsDNA, one strand shown
T2 sequence: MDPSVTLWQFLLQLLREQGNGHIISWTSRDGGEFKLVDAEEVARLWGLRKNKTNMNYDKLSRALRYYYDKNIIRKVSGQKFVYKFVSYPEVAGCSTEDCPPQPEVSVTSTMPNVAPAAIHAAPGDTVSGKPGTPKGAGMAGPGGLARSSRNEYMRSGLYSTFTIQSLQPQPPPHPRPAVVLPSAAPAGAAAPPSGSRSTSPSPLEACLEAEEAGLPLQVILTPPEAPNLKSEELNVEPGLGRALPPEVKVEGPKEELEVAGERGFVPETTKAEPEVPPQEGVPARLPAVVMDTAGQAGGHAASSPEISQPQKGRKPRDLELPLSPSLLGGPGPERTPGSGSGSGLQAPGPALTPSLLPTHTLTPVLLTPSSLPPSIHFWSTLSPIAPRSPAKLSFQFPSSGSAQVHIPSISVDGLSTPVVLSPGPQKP
Method in brief: as §1

[3] = molecular target: T3, GABPA (Homo sapiens, UniProt Q06546 1-454); conditions: protein: recombinant; tags: N-terminal GST; dsDNA, one strand shown
T3 sequence: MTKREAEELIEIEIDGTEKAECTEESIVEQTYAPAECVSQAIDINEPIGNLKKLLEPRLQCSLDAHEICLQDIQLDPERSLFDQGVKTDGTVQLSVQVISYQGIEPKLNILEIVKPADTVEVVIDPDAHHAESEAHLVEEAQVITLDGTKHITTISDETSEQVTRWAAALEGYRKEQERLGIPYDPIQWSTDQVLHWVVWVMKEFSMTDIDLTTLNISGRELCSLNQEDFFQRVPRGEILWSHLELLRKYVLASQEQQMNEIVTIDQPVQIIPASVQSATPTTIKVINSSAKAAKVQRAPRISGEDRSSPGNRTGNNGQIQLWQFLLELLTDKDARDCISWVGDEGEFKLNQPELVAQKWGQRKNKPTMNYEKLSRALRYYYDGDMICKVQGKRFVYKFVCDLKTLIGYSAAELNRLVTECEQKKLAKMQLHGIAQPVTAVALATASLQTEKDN
Method in brief: as §1

[4] = molecular target: T4, ERG (Homo sapiens, UniProt P11308 1-479); conditions: protein: recombinant; tags: N-terminal GST; dsDNA, one strand shown
T4 sequence: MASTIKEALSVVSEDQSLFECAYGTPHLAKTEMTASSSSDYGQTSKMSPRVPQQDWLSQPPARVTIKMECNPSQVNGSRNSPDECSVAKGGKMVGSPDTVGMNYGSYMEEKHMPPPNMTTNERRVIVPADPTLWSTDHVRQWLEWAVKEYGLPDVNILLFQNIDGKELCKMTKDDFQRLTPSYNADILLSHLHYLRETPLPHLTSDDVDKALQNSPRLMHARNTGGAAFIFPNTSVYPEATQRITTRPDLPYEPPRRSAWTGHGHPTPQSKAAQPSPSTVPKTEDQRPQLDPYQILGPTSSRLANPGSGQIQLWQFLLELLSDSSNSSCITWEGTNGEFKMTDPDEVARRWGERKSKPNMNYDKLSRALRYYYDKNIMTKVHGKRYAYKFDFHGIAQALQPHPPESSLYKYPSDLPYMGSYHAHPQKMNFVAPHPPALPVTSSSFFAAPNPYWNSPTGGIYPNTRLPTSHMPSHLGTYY
Method in brief: as §1

[5] = molecular target: ELF1 (Homo sapiens, UniProt P32519 1-619); conditions: protein: recombinant; tags: N-terminal GST; dsDNA, one strand shown
Chain of ELF1 (P32519 whole entry): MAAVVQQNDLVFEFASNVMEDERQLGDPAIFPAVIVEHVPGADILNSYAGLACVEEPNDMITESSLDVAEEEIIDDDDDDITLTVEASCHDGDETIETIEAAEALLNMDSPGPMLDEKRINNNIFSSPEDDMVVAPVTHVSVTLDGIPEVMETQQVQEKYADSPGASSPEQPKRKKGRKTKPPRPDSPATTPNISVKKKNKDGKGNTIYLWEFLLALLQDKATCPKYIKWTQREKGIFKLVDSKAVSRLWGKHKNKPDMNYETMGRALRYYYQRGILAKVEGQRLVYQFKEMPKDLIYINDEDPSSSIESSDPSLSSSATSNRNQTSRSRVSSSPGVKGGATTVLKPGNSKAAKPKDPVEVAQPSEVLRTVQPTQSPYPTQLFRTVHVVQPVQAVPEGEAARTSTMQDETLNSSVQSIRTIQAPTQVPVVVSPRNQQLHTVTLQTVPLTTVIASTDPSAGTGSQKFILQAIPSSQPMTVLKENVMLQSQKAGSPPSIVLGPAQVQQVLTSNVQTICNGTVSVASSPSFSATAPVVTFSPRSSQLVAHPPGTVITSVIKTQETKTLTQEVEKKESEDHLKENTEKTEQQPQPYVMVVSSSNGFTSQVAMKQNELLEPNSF
Method in brief: as §1

[6] = molecular target: T5, EHF (Homo sapiens, UniProt Q9NZC4 1-300); conditions: protein: recombinant; tags: N-terminal GST; dsDNA, one strand shown
T5 sequence: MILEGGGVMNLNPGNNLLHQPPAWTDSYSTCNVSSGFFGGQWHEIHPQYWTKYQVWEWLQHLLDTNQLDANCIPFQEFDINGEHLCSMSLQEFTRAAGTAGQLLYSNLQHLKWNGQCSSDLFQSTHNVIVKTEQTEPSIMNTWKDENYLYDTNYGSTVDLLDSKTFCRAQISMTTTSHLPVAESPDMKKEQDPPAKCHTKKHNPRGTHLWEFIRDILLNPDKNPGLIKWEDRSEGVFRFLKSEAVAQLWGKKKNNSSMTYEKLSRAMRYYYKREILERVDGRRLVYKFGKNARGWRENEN
Method in brief: as §1

[7] = molecular target: SPI1 (Homo sapiens, UniProt P17947 1-270); conditions: protein: recombinant; tags: N-terminal GST; dsDNA, one strand shown
Method in brief: as §1

[8] = molecular target: SPIB (Homo sapiens, UniProt Q01892 1-262); conditions: protein: recombinant; tags: N-terminal GST; dsDNA, one strand shown
Chain of SPIB (Q01892 whole entry): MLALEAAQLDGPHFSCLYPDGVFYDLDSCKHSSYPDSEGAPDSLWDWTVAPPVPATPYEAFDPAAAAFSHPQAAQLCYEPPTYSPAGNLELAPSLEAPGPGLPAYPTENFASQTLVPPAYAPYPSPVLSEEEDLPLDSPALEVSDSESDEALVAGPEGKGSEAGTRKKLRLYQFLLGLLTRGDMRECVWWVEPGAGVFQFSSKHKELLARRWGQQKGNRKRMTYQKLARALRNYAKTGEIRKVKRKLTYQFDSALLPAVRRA
Method in brief: as §1

[9] = molecular target: T6, ELK3 (Homo sapiens, UniProt P41970 1-407); conditions: protein: recombinant; tags: N-terminal GST; dsDNA, one strand shown
T6 sequence: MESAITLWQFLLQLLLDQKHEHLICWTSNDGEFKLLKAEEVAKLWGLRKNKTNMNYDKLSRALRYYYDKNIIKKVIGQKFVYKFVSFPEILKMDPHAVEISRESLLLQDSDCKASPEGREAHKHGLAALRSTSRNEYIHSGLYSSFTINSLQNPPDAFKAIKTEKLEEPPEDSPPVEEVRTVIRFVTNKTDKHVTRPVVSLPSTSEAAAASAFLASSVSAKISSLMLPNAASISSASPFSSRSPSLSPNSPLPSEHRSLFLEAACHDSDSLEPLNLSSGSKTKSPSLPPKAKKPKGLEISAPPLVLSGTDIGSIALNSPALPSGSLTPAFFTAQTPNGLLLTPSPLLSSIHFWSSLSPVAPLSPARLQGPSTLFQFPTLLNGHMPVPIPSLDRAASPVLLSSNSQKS
Method in brief: as §1

[10] = molecular target: T7, FEV (Homo sapiens, UniProt Q99581 1-238); conditions: protein: recombinant; tags: N-terminal GST; dsDNA, one strand shown
T7 sequence: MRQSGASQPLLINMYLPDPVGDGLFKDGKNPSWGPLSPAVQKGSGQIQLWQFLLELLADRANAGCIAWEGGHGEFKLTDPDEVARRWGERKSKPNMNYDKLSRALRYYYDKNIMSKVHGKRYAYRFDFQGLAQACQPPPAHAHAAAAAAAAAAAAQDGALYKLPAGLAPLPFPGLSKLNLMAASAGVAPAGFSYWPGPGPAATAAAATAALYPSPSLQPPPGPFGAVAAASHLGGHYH
Method in brief: as §1

[11] = molecular target: ETV5 (Homo sapiens, UniProt P41161 1-510); conditions: protein: recombinant; tags: N-terminal GST; dsDNA, one strand shown
Chain of ETV5 (P41161 whole entry): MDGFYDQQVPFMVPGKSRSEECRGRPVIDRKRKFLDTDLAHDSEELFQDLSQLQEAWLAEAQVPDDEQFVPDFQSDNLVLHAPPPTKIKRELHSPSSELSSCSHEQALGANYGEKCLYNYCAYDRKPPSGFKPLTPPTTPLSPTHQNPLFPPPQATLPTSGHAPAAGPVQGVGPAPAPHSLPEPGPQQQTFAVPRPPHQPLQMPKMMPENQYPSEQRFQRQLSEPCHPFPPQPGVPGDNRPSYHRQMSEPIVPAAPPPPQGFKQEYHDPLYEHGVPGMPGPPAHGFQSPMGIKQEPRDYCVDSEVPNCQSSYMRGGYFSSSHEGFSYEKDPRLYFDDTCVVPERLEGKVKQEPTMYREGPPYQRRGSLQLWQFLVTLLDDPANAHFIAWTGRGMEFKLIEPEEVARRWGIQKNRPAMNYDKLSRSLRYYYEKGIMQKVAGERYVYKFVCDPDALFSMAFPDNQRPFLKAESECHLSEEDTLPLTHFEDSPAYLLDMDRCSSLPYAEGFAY
Method in brief: as §1

[12] = molecular target: HSF1 (Homo sapiens, UniProt Q00613 1-529); conditions: protein: recombinant; tags: N-terminal GST; chain copies: 3; dsDNA, one strand shown
Chain of HSF1 (Q00613 whole entry): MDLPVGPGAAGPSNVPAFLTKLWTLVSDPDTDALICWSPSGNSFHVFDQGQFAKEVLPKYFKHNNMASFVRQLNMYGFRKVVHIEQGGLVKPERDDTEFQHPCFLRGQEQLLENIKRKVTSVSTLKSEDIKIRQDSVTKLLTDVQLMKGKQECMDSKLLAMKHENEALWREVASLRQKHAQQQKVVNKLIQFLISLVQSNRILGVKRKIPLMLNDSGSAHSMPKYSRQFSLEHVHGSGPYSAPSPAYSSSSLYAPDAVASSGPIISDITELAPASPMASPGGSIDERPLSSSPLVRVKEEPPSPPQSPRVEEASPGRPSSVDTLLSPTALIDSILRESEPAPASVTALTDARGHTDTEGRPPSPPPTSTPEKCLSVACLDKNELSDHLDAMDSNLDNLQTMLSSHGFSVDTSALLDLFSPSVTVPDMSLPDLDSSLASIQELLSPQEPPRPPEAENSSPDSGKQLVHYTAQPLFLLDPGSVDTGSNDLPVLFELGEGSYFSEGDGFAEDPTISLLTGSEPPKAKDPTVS
Method in brief: as §1

[13] = molecular target: T8, SPIC (Homo sapiens, UniProt Q8N5J4 1-248); conditions: protein: recombinant; tags: N-terminal GST; dsDNA, one strand shown
T8 sequence: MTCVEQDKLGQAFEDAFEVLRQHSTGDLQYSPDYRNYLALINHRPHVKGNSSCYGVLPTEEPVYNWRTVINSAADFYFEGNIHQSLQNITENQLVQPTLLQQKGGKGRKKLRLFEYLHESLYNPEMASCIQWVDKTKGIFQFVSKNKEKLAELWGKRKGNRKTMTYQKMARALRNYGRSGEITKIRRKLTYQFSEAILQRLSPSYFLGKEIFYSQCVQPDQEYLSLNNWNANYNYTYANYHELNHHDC
Method in brief: as §1

[14] = molecular target: ELF4 (Homo sapiens, UniProt Q99607 1-663); conditions: protein: recombinant; tags: N-terminal GST; dsDNA, one strand shown
Chain of ELF4 (Q99607 whole entry): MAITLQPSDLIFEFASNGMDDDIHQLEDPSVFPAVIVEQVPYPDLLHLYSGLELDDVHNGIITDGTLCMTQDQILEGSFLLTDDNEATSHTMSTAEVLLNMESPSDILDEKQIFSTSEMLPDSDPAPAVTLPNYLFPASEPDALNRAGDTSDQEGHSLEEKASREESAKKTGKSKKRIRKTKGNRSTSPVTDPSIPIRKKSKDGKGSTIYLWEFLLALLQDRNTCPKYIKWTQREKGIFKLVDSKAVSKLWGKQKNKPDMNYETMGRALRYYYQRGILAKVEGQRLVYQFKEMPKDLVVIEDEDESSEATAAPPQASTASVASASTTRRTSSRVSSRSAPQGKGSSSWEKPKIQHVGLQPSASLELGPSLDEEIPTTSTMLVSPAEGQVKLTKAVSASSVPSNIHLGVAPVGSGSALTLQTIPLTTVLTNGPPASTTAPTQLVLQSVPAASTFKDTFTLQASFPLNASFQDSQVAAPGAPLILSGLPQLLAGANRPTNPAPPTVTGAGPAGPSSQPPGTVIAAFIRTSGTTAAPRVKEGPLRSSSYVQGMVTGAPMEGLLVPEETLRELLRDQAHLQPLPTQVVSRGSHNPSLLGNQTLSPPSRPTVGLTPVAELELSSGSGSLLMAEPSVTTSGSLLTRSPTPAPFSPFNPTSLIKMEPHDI
Method in brief: as §1

[15] = molecular target: T9, ELK4 (Homo sapiens, UniProt P28324-2 1-405); conditions: protein: recombinant; tags: N-terminal GST; dsDNA, one strand shown
T9 sequence: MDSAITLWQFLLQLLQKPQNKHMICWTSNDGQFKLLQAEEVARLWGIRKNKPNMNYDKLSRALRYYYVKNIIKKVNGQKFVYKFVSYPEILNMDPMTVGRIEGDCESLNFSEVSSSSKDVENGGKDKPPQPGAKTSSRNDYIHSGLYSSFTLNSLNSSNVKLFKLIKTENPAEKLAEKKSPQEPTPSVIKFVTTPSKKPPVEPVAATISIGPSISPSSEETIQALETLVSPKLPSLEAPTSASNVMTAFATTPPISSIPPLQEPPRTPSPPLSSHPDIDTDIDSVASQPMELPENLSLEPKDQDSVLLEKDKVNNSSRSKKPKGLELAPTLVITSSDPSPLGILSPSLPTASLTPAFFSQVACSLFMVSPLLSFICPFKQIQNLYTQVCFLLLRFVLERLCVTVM
Method in brief: as §1

[16] = molecular target: T10, ETV2 (Homo sapiens, UniProt O00321 1-342); conditions: protein: recombinant; tags: N-terminal GST; dsDNA, one strand shown
T10 sequence: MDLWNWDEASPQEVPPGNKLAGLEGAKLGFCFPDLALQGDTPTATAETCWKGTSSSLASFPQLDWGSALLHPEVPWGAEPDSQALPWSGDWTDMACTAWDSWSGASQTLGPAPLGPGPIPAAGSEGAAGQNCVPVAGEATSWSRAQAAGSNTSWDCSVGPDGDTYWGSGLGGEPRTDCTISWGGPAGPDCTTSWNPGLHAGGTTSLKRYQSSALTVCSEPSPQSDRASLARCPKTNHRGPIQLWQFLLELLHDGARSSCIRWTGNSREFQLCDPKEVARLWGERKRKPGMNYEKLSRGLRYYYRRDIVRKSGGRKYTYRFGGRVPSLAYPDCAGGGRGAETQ
Method in brief: as §1

[17] = molecular target: T11, ELF3 (Homo sapiens, UniProt P78545 1-371); conditions: protein: recombinant; tags: N-terminal GST; dsDNA, one strand shown
T11 sequence: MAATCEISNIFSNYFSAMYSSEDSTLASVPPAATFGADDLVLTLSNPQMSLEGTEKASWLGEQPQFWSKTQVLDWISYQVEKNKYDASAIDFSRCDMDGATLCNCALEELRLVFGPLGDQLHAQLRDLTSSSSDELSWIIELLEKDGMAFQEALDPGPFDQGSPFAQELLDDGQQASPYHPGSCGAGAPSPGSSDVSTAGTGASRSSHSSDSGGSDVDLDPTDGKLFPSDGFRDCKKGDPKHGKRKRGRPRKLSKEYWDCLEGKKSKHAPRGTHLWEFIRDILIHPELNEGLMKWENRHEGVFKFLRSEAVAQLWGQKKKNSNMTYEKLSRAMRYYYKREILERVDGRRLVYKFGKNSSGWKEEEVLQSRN
Method in brief: as §1

[18] = molecular target: CRX (Homo sapiens, UniProt O43186 1-299); conditions: protein: recombinant; tags: N-terminal GST; dsDNA, one strand shown
Chain of CRX (O43186 whole entry): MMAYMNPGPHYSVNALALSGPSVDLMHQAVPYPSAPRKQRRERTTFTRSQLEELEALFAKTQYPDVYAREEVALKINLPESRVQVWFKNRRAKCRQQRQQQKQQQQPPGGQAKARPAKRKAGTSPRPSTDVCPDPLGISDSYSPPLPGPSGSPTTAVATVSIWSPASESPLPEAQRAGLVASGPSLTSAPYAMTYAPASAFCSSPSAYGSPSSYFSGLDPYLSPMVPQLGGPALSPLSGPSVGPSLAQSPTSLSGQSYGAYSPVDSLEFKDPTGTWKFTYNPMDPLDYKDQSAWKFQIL
Method in brief: as §1

[19] = molecular target: ETV1 (Homo sapiens, UniProt P50549 1-477); conditions: protein: recombinant; tags: N-terminal GST; dsDNA, one strand shown
Chain of ETV1 (P50549 whole entry): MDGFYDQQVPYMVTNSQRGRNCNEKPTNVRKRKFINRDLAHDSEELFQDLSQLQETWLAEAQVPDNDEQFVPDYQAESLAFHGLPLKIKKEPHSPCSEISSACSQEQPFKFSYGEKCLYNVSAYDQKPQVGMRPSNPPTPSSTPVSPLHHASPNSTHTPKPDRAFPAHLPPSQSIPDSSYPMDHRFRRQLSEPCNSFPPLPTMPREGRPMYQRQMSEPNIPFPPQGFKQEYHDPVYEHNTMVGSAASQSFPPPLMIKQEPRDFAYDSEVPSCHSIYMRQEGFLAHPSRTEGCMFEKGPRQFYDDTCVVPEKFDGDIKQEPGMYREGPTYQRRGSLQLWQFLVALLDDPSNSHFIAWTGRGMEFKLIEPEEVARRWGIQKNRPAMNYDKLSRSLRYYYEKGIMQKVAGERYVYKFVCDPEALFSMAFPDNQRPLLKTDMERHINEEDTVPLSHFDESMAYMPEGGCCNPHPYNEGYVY
Method in brief: as §1

Sequence: GTTCTG
- binding signal [1]: 1.14 fold enrichment (6-mer frequency, TF over GST control)
- binding signal [2]: 1.21 fold enrichment (6-mer frequency, TF over GST control)
- binding signal [3]: 1.16 fold enrichment (6-mer frequency, TF over GST control)
- binding signal [4]: 1.16 fold enrichment (6-mer frequency, TF over GST control)
- binding signal [5]: 1.08 fold enrichment (6-mer frequency, TF over GST control)
- binding signal [6]: 1.16 fold enrichment (6-mer frequency, TF over GST control)
- binding signal [7]: 1.17 fold enrichment (6-mer frequency, TF over GST control)
- binding signal [8]: 1.16 fold enrichment (6-mer frequency, TF over GST control)
- binding signal [9]: 1.18 fold enrichment (6-mer frequency, TF over GST control)
- binding signal [10]: 1.03 fold enrichment (6-mer frequency, TF over GST control)
- binding signal [11]: 1.08 fold enrichment (6-mer frequency, TF over GST control)
- binding signal [12]: 1.84 fold enrichment (6-mer frequency, TF over GST control)
- binding signal [13]: 1.1 fold enrichment (6-mer frequency, TF over GST control)
- binding signal [14]: 1.14 fold enrichment (6-mer frequency, TF over GST control)
- binding signal [15]: 1.3 fold enrichment (6-mer frequency, TF over GST control)
- binding signal [16]: 1.09 fold enrichment (6-mer frequency, TF over GST control)
- binding signal [17]: 1.12 fold enrichment (6-mer frequency, TF over GST control)
- binding signal [18]: 1.01 fold enrichment (6-mer frequency, TF over GST control)
- binding signal [19]: 1.1 fold enrichment (6-mer frequency, TF over GST control)

— PMC7862700, “An all-to-all approach to the identification of sequence-specific readers for epigenetic DNA modifications on cytosine”
